Experimental data taken from the supplement of paper PMC10849652.
About 7,900 targets were measured; listed, in parts, are those with a hit and a random draw of the rest. About 0.6% of all pairs of compound and target were hits. A number with no mark means an inactive call.

Columns and labels:
Test in all cases: log2 fold change, soluble protein after heating vs DMSO (PISA); higher = thermal stabilisation; K562 cells, 10 uM, 30 min; active = over 0.2 and 3.5 SD of the protein, either way, in both replicates (recomputed)
[1] = compound: COC1=CC=C(C=C1)CN2C=CC3=C2C=C(C=C3)C(=O)NO
Summary of the method: (§1)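 K562 cells at 2×10^6 cells/mL were treated for 30 min with 10 μM compound, and aliquots were heated for 3 min over 48°C-58°C before pooling. Extraction used PBS with 0.5% NP-40 at 4°C, and soluble protein was the supernatant after 21,000xg for 90 min, measured by TMTpro 16plex LC-MS/MS with channel sums equalised. Thermal stability values, relative to control samples and from duplicates, are log2 fold changes.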

[2] = compound: CON(C)C(=O)N1N=C(c2cc(F)ccc2F)S[C@@]1(CCCN)c1ccccc1 [filanesib]
Summary of the method: as §1

[3] = compound: CO[C@H]1C[C@@H]2CC[C@@H](C)[C@@](O)(O2)C(=O)C(=O)N2CCCC[C@H]2C(=O)O[C@H]([C@H](C)C[C@@H]2CC[C@H](n3cnnn3)[C@H](OC)C2)CC(=O)[C@H](C)/C=C(\C)[C@@H](O)[C@@H](OC)C(=O)[C@H](C)C[C@H](C)/C=C/C=C/C=C/1C [zotarolimus]
Summary of the method: as §1

[4] = compound: COc1cc(C(=O)O)ccc1NC(=O)[C@@H]1N[C@@H](CC(C)(C)C)[C@](C#N)(c2ccc(Cl)cc2F)[C@H]1c1cccc(Cl)c1F [idasanutlin]
Summary of the method: as §1

[5] = compound: COc1cc(Nc2ncc3c(n2)-c2ccc(Cl)cc2C(c2c(F)cccc2OC)=NC3)ccc1C(=O)O [alisertib]
Summary of the method: as §1

[6] = compound: COc1cc2nc(-c3cc(F)ccc3O)nc(N[C@@H]3CNC[C@H]3C(C)(C)O)c2cc1OC
Summary of the method: as §1

[7] = compound: COc1cc2ncnc(Nc3ccc(F)c(Cl)c3)c2cc1OCCCN1CCOCC1 [gefitinib]
Summary of the method: as §1

[8] = compound: COc1cccc2cc(-c3nc([C@H]4CC[C@H](C(=O)O)CC4)n4ncnc(N)c34)[nH]c12
Summary of the method: as §1

[9] = compound: CS(=O)(=O)CCNCc1ccc(-c2ccc3ncnc(Nc4ccc(OCc5cccc(F)c5)c(Cl)c4)c3c2)o1 [lapatinib]
Summary of the method: as §1

[10] = compound: CS(=O)(=O)N1CCN(Cc2cc3nc(-c4cccc5[nH]ncc45)nc(N4CCOCC4)c3s2)CC1 [pictilisib]
Summary of the method: as §1

[11] = compound: CS(=O)(=O)c1ccc(-c2cnc(N)c(C(=O)Nc3ccccc3)n2)cc1
Summary of the method: as §1

[12] = compound: C[C@@H](Oc1cc(-c2cnn(C3CCNCC3)c2)cnc1N)c1c(Cl)ccc(F)c1Cl [crizotinib]
Summary of the method: as §1

[13] = compound: C[C@@H]1COCCN1C2=NC(=NC(=C2)C3(CC3)S(=O)(=O)C)C4=C5C=CNC5=CC=C4
Summary of the method: as §1

[14] = compound: C[C@H](C1=CC=C(C=C1)C(=O)NC2=C3C=CNC3=NC=C2)N
Summary of the method: as §1

[15] = compound: C[C@H](Nc1ncnc2nc[nH]c12)c1cc2cccc(Cl)c2c(=O)n1-c1ccccc1 [duvelisib]
Summary of the method: as §1

[16] = compound: Cc1cc(Nc2cc(CN3CCOCC3)c3nc(C)c(Cc4ccc(Cl)cc4F)n3n2)n[nH]1 [gandotinib]
Summary of the method: as §1

[17] = compound: Cc1cc(Nc2cc(N3CCN(C)CC3)nc(Sc3ccc(NC(=O)C4CC4)cc3)n2)n[nH]1 [tozasertib]
Summary of the method: as §1

[18] = compound: Cc1cc(SCc2sc(-c3ccc(C(F)(F)F)cc3)nc2C)ccc1OCC(=O)O
Summary of the method: as §1

[19] = compound: Cc1ccc(-n2nc(C(C)(C)C)cc2NC(=O)Nc2ccc(OCCN3CCOCC3)c3ccccc23)cc1 [doramapimod]
Summary of the method: as §1

[20] = compound: Cc1ccc(C(=O)N(CCCN)[C@@H](c2nc3cc(Cl)ccc3c(=O)n2Cc2ccccc2)C(C)C)cc1 [ispinesib]
Summary of the method: as §1

UniProt O43766, sequence (O43766 whole entry, looked up): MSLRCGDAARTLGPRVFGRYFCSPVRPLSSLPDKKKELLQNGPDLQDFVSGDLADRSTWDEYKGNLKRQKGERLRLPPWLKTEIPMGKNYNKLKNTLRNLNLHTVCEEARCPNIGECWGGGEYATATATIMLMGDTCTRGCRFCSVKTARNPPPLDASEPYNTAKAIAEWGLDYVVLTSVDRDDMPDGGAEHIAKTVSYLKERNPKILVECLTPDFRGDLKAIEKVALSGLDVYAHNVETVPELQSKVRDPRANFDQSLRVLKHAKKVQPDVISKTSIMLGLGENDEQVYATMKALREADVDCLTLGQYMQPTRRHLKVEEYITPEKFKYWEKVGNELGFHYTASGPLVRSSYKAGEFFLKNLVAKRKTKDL
UniProt Q9H6V9, sequence (Q9H6V9 whole entry, looked up): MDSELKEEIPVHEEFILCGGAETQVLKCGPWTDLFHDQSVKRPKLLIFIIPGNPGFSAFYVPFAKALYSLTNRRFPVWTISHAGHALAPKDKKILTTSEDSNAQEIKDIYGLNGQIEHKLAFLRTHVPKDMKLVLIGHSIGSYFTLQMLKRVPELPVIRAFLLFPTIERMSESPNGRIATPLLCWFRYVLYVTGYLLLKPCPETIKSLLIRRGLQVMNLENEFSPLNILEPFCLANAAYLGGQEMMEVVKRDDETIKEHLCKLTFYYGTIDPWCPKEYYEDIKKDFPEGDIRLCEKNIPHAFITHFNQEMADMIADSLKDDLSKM
UniProt P49006, sequence (P49006 whole entry, looked up): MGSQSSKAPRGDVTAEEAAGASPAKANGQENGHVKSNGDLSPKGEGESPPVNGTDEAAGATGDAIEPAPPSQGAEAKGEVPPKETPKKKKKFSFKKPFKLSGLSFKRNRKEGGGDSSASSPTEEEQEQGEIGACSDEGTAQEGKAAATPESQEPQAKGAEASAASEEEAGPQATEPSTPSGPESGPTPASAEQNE
UniProt P01130, sequence (P01130 whole entry, looked up): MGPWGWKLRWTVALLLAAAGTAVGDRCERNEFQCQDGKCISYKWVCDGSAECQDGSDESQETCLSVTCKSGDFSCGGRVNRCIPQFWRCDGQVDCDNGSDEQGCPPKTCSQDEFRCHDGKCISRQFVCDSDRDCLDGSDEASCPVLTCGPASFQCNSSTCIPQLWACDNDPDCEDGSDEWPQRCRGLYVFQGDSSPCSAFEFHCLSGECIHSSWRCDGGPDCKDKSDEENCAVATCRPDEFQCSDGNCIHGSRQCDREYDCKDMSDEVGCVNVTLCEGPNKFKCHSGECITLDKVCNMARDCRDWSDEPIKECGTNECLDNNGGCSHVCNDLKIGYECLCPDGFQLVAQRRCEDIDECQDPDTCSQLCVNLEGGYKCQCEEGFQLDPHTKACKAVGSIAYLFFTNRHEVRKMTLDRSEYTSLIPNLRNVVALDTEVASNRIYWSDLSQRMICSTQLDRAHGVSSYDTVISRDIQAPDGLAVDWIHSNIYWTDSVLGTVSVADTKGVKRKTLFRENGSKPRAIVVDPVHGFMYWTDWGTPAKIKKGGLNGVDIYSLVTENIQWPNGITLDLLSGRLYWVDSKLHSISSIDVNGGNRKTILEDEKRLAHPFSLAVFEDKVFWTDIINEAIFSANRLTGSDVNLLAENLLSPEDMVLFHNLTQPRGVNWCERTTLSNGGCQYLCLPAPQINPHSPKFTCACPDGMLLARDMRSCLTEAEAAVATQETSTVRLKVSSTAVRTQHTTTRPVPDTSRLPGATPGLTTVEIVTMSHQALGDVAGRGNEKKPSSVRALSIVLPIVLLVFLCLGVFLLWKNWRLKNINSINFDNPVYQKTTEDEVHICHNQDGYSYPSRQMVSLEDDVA

| Target | log2 fold change [1] | log2 fold change [2] | log2 fold change [3] | log2 fold change [4] | log2 fold change [5] | log2 fold change [6] | log2 fold change [7] | log2 fold change [8] | log2 fold change [9] | log2 fold change [10] | log2 fold change [11] | log2 fold change [12] | log2 fold change [13] | log2 fold change [14] | log2 fold change [15] | log2 fold change [16] | log2 fold change [17] | log2 fold change [18] | log2 fold change [19] | log2 fold change [20] |
| --- | --- | --- | --- | --- | --- | --- | --- | --- | --- | --- | --- | --- | --- | --- | --- | --- | --- | --- | --- | --- |
| LIAS (UniProt O43766) | -0.131 | -0.049 | -0.097 | -0.032 | -0.041 | 0.132 | 0.014 | 0.036 | -0.051 | 0.078 | 0.035 | 0.03 | 0.039 | 0.075 | 0.043 | 0.086 | -0.015 | -0.08 | 0 | -0.24 |
| MARCKSL1 (UniProt P49006) | -0.074 | 0.002 | -0.033 | -0.011 | -0.093 | 0.073 | -0.027 | 0.028 | -0.061 | 0.026 | 0.032 | 0.09 | -0.006 | -0.094 | 0.025 | -0.006 | -0.033 | -0.074 | -0.047 | 0.071 |
| LDLR (UniProt P01130) | -0.012 | 0.005 | -0.07 | 0.009 | 0.073 | -0.017 | 0.095 | 0.008 | 0.042 | 0.078 | -0.005 | -0.363 (active) | -0.05 | -0.045 | -0.05 | -0.038 | -0.088 | -0.094 | -0.017 | -0.052 |
| LDAH isoform 2 (UniProt Q9H6V9) | 0.06 | -0.137 | 0.057 | -0.185 | -0.041 | -0.517 (active) | 0.004 | 0.032 | -0.005 | 0.075 | 0.052 | -0.308 (active) | 0.064 | -0.035 | 0.001 | -0.001 | -0.047 | 0.204 | 0.019 | -0.438 (active) |
